# Experimental data published in PubChem BioAssay (EPA / NIEHS).
# Calls of active or inactive are those of the source. The calls were made as follows: active = hit-call score of the fitted dose curve at least 0.9, where 1 is the maximum; inactive = score below 0.9.
# Read-out: urokinase plasminogen activator (uPA), PLAU (gene 5328)
# Assay: BSK_BE3C_uPA: BioMAP Diversity Plus: BE3C Assay for urokinase plasminogen activator (uPA) Biomarker Activity (AID 2283038);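 as to outcome: uPA protein level quantified by ELISA in cell cultures; uPA read one day after compound addition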
# Settings: primary human bronchial epithelial cells; actives raise or lower the signal
# Summary of the method: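 ELISA for uPA on human primary bronchial epithelial cultures 24 h post-treatment, gain or loss against DMSO. Parallel SRB staining (0.1% after 10% TCA fixation, 560 nm) assessed overt cytotoxicity.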
Compound,outcome,AC50
CCCCC(CC)COC(=O)CCCCC(=O)OCC(CC)CCCC (stereo not drawn),inactive,
Nc1cccc2c(N)cccc12,inactive,
CCCCC(CC)COC(=O)CCCCC(=O)OCc1ccccc1 (stereo not drawn),inactive,
Oc1cc2ccccc2c2ccccc12,,13.9 µM (active)
CC(O)CO (stereo not drawn),inactive,
CN1CCN(c2ccccc2/C=C2\SCCN(c3ccc(Cl)c(Cl)c3)C2=O)CC1,,30.4 µM (active)
O=c1c(-c2ccc(O)cc2)coc2cc(O)ccc12,inactive,
Cc1oc(-c2ccccc2)nc1CCOc1ccc(C[C@H](Nc2ccccc2C(=O)c2ccccc2)C(=O)O)cc1,,1.8 µM (active)
CCC(=C(c1ccc(O)cc1)c1ccc(OCCN(C)C)cc1)c1ccccc1,,9.93 µM (active)
c1ccc2cc3c(ccc4ccccc43)cc2c1,inactive,
O=[N+]([O-])c1ccc(O)cc1,inactive,
O=C(O)c1ccccc1C(c1ccc(O)cc1)c1ccc(O)cc1,inactive,
CCCCCCCCCCCCc1ccccc1S(=O)(=O)O,,13.9 µM (active)
NC(=O)N1C(=O)C(C(=O)c2cc(Cl)cs2)c2cc(F)c(Cl)cc21 (stereo not drawn),,6.91 µM (active)
CC1=C(/C=C/C(C)=C/C=C/C(C)=C/C(=O)O)C(C)(C)CCC1,inactive,
CC[C@H](c1ccc(O)cc1)[C@@H](CC)c1ccc(O)cc1,,37.2 µM (active)

Compound,outcome,AC50
CC(C)(C)CC(C)(C)c1ccc(O)c(-n2nc3ccccc3n2)c1,inactive,
CCCCCCCCOC(=O)CCCCCCCCC(=O)OCCCCCCCC,inactive,
CCc1nn(C2CCCCC2)c2cc(C3(C#N)CCC(C(=O)O)CC3)ccc12 (stereo not drawn),,3.48 µM (active)
CN1CCC[C@H]1c1cccnc1,inactive,
CCCCCCCCCCCCN1CCCC1=O,,35.1 µM (active)
C#C[C@]1(O)CC[C@H]2[C@@H]3CCC4=CC(=O)CC[C@@H]4[C@H]3CC[C@@]21C,inactive,
CC#C[C@]1(O)CC[C@H]2[C@@H]3CCC4=CC(=O)CCC4=C3[C@@H](c3ccc(N(C)C)cc3)C[C@@]21C,,34.7 µM (active)
COc1ccc([N+](=O)[O-])cc1N,inactive,
CC(=O)NC1(c2cccc(F)c2)CCN(CC[C@@]2(c3ccc(Cl)c(Cl)c3)CN(c3ccccc3)C(=O)CO2)CC1,,16.6 µM (active)
OC1CCC(C2CCCCC2)CC1 (stereo not drawn),inactive,
CC(C)(C)c1ccc(O)c(C(C)(C)C)c1,,30.7 µM (active)
CC[C@H](C)[C@@H](C(=O)O)n1sc2ccccc2c1=O,inactive,
OC1CCCCC1,inactive,
c1ccc2c(c1)Cc1ccccc1-2,inactive,
C=C(C)C(=O)OCCC(F)(F)C(F)(F)C(F)(F)C(F)(F)C(F)(F)C(F)(F)F,inactive,
CCCOc1sc(C(=O)N2CCC(c3cc(CN)ccc3F)CC2)c(C)c1Br,,5.88 µM (active)

# Read-out: Urokinase-type plasminogen activator receptor (uPAR), PLAUR (gene 5329)
# Assay: BSK_BE3C_uPAR: BioMAP Diversity Plus: BE3C Assay for Urokinase-type plasminogen activator receptor (uPAR) Biomarker Activity (AID 2283039);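 as to outcome: cells exposed to compound for one day before measurement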
# Settings: primary human bronchial epithelial cells; actives raise or lower the signal
# Summary of the method: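 uPAR levels were measured by ELISA after 24 h compound treatment of primary human bronchial epithelial cells, fitted in both directions relative to DMSO. Parallel SRB staining served as the cytotoxicity read-out.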
Compound,outcome,AC50
CCCCC(CC)COC(=O)CCCCC(=O)OCC(CC)CCCC (stereo not drawn),inactive,
Nc1cccc2c(N)cccc12,inactive,
CCCCC(CC)COC(=O)CCCCC(=O)OCc1ccccc1 (stereo not drawn),inactive,
Oc1cc2ccccc2c2ccccc12,,27.6 µM (active)
CC(O)CO (stereo not drawn),inactive,
O=c1c(-c2ccc(O)cc2)coc2cc(O)ccc12,inactive,
Cc1oc(-c2ccccc2)nc1CCOc1ccc(C[C@H](Nc2ccccc2C(=O)c2ccccc2)C(=O)O)cc1,,3.63 µM (active)
CCC(=C(c1ccc(O)cc1)c1ccc(OCCN(C)C)cc1)c1ccccc1,,9.55 µM (active)
c1ccc2cc3c(ccc4ccccc43)cc2c1,inactive,
O=[N+]([O-])c1ccc(O)cc1,inactive,
O=C(O)c1ccccc1C(c1ccc(O)cc1)c1ccc(O)cc1,inactive,
CCCCCCCCCCCCc1ccccc1S(=O)(=O)O,,14.2 µM (active)
NC(=O)N1C(=O)C(C(=O)c2cc(Cl)cs2)c2cc(F)c(Cl)cc21 (stereo not drawn),,6.27 µM (active)
CC1=C(/C=C/C(C)=C/C=C/C(C)=C/C(=O)O)C(C)(C)CCC1,inactive,
CC[C@H](c1ccc(O)cc1)[C@@H](CC)c1ccc(O)cc1,,37.8 µM (active)
CC(C)(C)CC(C)(C)c1ccc(O)c(-n2nc3ccccc3n2)c1,inactive,

Compound,outcome,AC50
CCCCCCCCOC(=O)CCCCCCCCC(=O)OCCCCCCCC,inactive,
CCc1nn(C2CCCCC2)c2cc(C3(C#N)CCC(C(=O)O)CC3)ccc12 (stereo not drawn),,5.01 µM (active)
CN1CCC[C@H]1c1cccnc1,inactive,
CCCCCCCCCCCCN1CCCC1=O,,32.4 µM (active)
C#C[C@]1(O)CC[C@H]2[C@@H]3CCC4=CC(=O)CC[C@@H]4[C@H]3CC[C@@]21C,inactive,
CC#C[C@]1(O)CC[C@H]2[C@@H]3CCC4=CC(=O)CCC4=C3[C@@H](c3ccc(N(C)C)cc3)C[C@@]21C,,33.7 µM (active)
COc1ccc([N+](=O)[O-])cc1N,inactive,
CC(=O)NC1(c2cccc(F)c2)CCN(CC[C@@]2(c3ccc(Cl)c(Cl)c3)CN(c3ccccc3)C(=O)CO2)CC1,,16.6 µM (active)
OC1CCC(C2CCCCC2)CC1 (stereo not drawn),inactive,
CC(C)(C)c1ccc(O)c(C(C)(C)C)c1,,36.3 µM (active)
CC[C@H](C)[C@@H](C(=O)O)n1sc2ccccc2c1=O,inactive,
OC1CCCCC1,inactive,
O=C(O)Cc1cc(I)c(Oc2cc(I)c(O)c(I)c2)c(I)c1,,10.4 µM (active)
C=C(C)C(=O)OCCC(F)(F)C(F)(F)C(F)(F)C(F)(F)C(F)(F)C(F)(F)F,inactive,
CCCOc1sc(C(=O)N2CCC(c3cc(CN)ccc3F)CC2)c(C)c1Br,,7.36 µM (active)
